{"source": "PubChem BioAssay AID1117361", "about": "(Southern Research Institute, 2015)", "note": "Hit rate of the full screen: of about 3,600 compounds, about 900 (25%) were called active. Not all results are given here. Potency and affinity values are given separately. Unmarked numbers belong to inactive results. The rule behind the calls is not given here."}
{"molecular_target": "Protein Tat (Human immunodeficiency virus type 1 group M subtype B (isolate HXB2)) (UniProt P04608)", "assay": "HIV-1 Tat–TAR interaction blockers – biochemical, fluorescence polarization, FAM-labeled TAR RNA, counter-screen for Vif-APOBEC3G degradation inhibitor project, dose response (AID 1117361)", "details": "Tat-TAR RNA binding; series mostly up to 100 µM; inhibition: at the top concentration", "units": {"inhibition": "%"}}
{"smiles": "O=C(CN1CCN(c2ccccc2O)CC1)Nc1ccc2c(c1)CCC2", "inhibition": 1.36}
{"smiles": "O=[N+]([O-])c1ccc(NCCCNS(=O)(=O)c2ccc(Cl)cc2)c(Cl)c1", "inhibition": 3.38}
{"smiles": "COc1cc([N+](=O)[O-])c(N2CCOCC2)c([N+](=O)[O-])c1OC", "outcome": "inactive"}
{"smiles": "O=S(=O)(NCC1CCCO1)c1cc(Br)c(Br)s1", "note": "(stereo not given)", "outcome": "inactive"}
{"smiles": "CCCOC(=O)/C(C(N)=NCc1ccccc1)=C(\\O)OCCC", "inhibition": 9.02}
{"smiles": "O=C1CCCC2=C1C(c1cccs1)n1ncnc1N2", "note": "(stereo not given)", "inhibition": 9.46}
{"smiles": "Cc1cc(C)n2nc(SCC(=O)Nc3ccc(F)cc3)nc2n1", "inhibition": 6.08}
{"smiles": "Cc1nnc(NCCc2ccccc2)n(N)c1=O", "inhibition": 3.38}
{"smiles": "O=C(CCOc1ccccc1)NCC(c1ccco1)N1CCCCC1", "note": "(stereo not given)", "inhibition": 8.87}
{"smiles": "O=C(NCC(c1ccco1)N1CCCC1)c1cccc(S(=O)(=O)N2CCCCC2)c1", "note": "(stereo not given)", "inhibition": 11}
{"smiles": "Nc1nc(Nc2ccccc2)sc1C(=O)c1ccccc1", "inhibition": 9.07}
{"smiles": "COCCN(Cc1cc2ccccc2[nH]c1=O)C(=O)c1ccccc1OC", "inhibition": 4.77}
{"smiles": "CCc1ccc2c(c1)cc(C)c1nnc(SCC(=O)Nc3cc(OC)c(OC)cc3C(=O)O)n12", "outcome": "inactive"}
{"smiles": "C=CCOc1ccc(Br)cc1/C=N/O", "inhibition": 11.5}
{"smiles": "Cc1cccc(C)c1NC(=O)CS(=O)CC(=O)NC1CCN(Cc2ccccc2)CC1", "note": "(stereo not given)", "outcome": "inactive [at 50 µM]"}
{"smiles": "CCOC(=O)CC(=O)CSc1ncc(C(=O)OCC)c(N)n1", "outcome": "inactive"}
{"smiles": "CCOC(=O)c1ccc(-n2ncc(C(=O)OCC)c2N)cc1", "outcome": "inactive"}
{"smiles": "COc1ccc2cc(C3(C)NC(=O)N(CC(=O)Nc4c(C)n(C)n(-c5ccccc5)c4=O)C3=O)ccc2c1", "note": "(stereo not given)", "inhibition": 11.6}
{"smiles": "O=S(=O)(/C=C/c1ccccc1)N1CCN(c2ccc(F)cc2)CC1", "inhibition": 4.09}
{"smiles": "CC(=O)Nc1cccc(C(=O)NC(C)c2ccc(S(N)(=O)=O)cc2)c1", "note": "(stereo not given)", "inhibition": 13.5}
{"smiles": "CCCN(CCC)CCCNc1ccc2nnc(-c3ccc(F)cc3)n2n1", "inhibition": 25}
{"smiles": "CCOC(=O)C1CCN(C(=O)c2ccc(OC)cc2OC)CC1", "outcome": "inactive"}
{"smiles": "CCOC(=O)C1CCN(C(=O)C2CCN(S(=O)(=O)c3cc(Cl)ccc3Cl)CC2)CC1", "inhibition": 2.03}
{"smiles": "CCC1SC2=NC(C)=C(C(=O)OC)C(c3ccc(C(=O)OC)cc3)N2C1=O", "note": "(stereo not given)", "inhibition": 2.05}
{"smiles": "CCOC(=O)c1ccc(N2C(=O)c3n[nH]c(C)c3C2c2ccc(OC)cc2OC)cc1", "note": "(stereo not given)", "outcome": "inactive"}
{"smiles": "CC1=NN(C(=O)c2csc(C)c2)C(O)(C(F)(F)F)C1", "note": "(stereo not given)", "outcome": "inactive"}
{"smiles": "CCCC(=O)Nc1cccc(-c2nc3ccccc3o2)c1", "inhibition": 4.73}
{"smiles": "Brc1ccccc1Cn1c(-c2cncs2)nc2ccccc21", "outcome": "inactive"}
{"smiles": "O=C(CNS(=O)(=O)c1ccc2ccccc2c1)Nc1ccc(F)c(F)c1F", "inhibition": 21.4}
{"smiles": "COc1cccc(CN2CCNC(=O)C2CC(=O)NCCn2nc(C)cc2C)c1OC", "note": "(stereo not given)", "inhibition": 27.2}
{"smiles": "CC(C)(C)CN1CCNC(=O)C1CC(=O)NCCc1ccccc1C(F)(F)F", "note": "(stereo not given)", "outcome": "inactive"}
{"smiles": "O=C(CSc1ccccc1)N1CCN(c2ccccc2)CC1", "inhibition": 2.05}
{"smiles": "Cc1nc2nc(C)c(CCC(=O)N3CCN(c4ccccc4)CC3)c(C)n2n1", "inhibition": 16.4}
{"smiles": "C(=N\\Nc1nncn1/N=C/c1ccco1)/c1ccco1", "outcome": "inactive"}
{"smiles": "Cc1nc2scc(-c3ccccc3)c2c(=O)n1/N=C/c1ccco1", "inhibition": 0.68}
{"smiles": "COc1cccc(/C=N/n2c(-c3cc(C)[nH]n3)n[nH]c2=S)c1", "outcome": "inactive"}
{"smiles": "Cn1ccnc1SCC(=O)c1ccc(Br)cc1", "outcome": "inactive"}
{"smiles": "CCO[C@H]1OC(C(=O)NCc2ccccc2)=C[C@@H](c2coc3ccccc3c2=O)[C@@H]1CCCO", "outcome": "inactive"}
{"smiles": "C/C(N)=C(/C#N)C(=O)COC(=O)CCSc1ccccc1", "inhibition": 4.05}
{"smiles": "CCN(CC)Cc1cc(Nc2c3ccccc3nc3c4ccccc4n(C)c23)cc(CN(CC)CC)c1O", "outcome": "inactive"}
{"smiles": "Clc1ccc(-n2ncc3c(NCc4ccccn4)ncnc32)cc1", "outcome": "inactive"}
{"smiles": "COc1ccccc1C(C#N)N1N=C(C)CC1(C)C", "note": "(stereo not given)", "outcome": "inactive"}
{"smiles": "CSc1nc2ccc3nc(NC(=O)c4ccccc4)sc3c2s1", "inhibition": 8.11}
{"smiles": "CCOc1ccc(C(=O)NC(=S)Nc2ccc(N3CCC(C)CC3)cc2)cc1[N+](=O)[O-]", "inhibition": 10.7}
{"smiles": "CCCCN(C(=O)c1ccccc1OCc1ccc(F)cc1)c1c(N)n(CC(C)C)c(=O)[nH]c1=O", "inhibition": 5.68}
{"smiles": "CC(C)c1ccc(SCc2noc(C(=O)NCC3CCCO3)c2C(=O)O)cc1", "note": "(stereo not given)", "outcome": "inactive"}
{"smiles": "CCN1C(=O)/C(=C/N2CC(C)CC(C)C2)SC1=S", "note": "(stereo not given)", "outcome": "inactive"}
{"smiles": "Cc1ccccc1N1C(=O)C2ON(c3ccccc3)C(c3cccnc3)C2C1=O", "note": "(stereo not given)", "inhibition": 26.6}
{"smiles": "CC1=CCC(/C=N\\Nc2nnc3c(n2)[nH]c2ccccc23)CC1", "note": "(stereo not given)", "inhibition": 10.9}
{"smiles": "CCOC(=O)c1nc2sc(C)c(C)c2c(=O)[nH]1", "outcome": "inactive"}
{"smiles": "CCN1C(=O)c2ccccc2S(=O)c2ccc(C(=O)N3CCCC3)cc21", "note": "(stereo not given)", "outcome": "inactive"}
{"smiles": "Cc1cccc(N2CCN(CC(=O)NCC3CCCCC3)CC2)c1C", "outcome": "inactive"}
{"smiles": "Nc1nc(-c2ccc(F)cc2)cc(C(F)(F)F)n1", "inhibition": 4.05}
{"smiles": "O=C(CN1C(=O)c2ccccc2C1=O)OC(C(=O)c1ccc(Cl)cc1)c1ccccc1", "note": "(stereo not given)", "inhibition": 1.36}
{"smiles": "COc1ccc(NC(=O)c2ccccc2NC(=O)CSc2ccc(Cl)cc2)cc1", "inhibition": 13.5}
{"smiles": "Cc1cc(NC(=O)c2ccccc2F)n(-c2nc3ccccc3[nH]2)n1", "inhibition": 2.05}
{"smiles": "CC(C)(C)NC(=O)NC(=O)COc1ccccc1C#N", "inhibition": 4.73}
{"smiles": "CC1CN(C(=O)N[C@@H](Cc2ccccc2)C(=O)O)CC(C)O1", "note": "(stereo not given in full)", "outcome": "inactive"}
{"smiles": "Cc1ccc(CC(NC(=O)c2ccccc2)C(=O)NC(C)C(=O)O)cc1", "note": "(stereo not given)", "inhibition": 5.41}
{"smiles": "O=C(CSc1nc2ccccc2c(=O)n1NC(=O)Cc1ccccc1)NCc1ccccc1", "inhibition": 1.36}
{"smiles": "C=C(Br)Cn1c(CC)nc2ccccc21", "outcome": "inactive"}
{"smiles": "COC(=O)Cc1cc(=O)n2[nH]c(C)cc2n1", "inhibition": 19.8}
{"smiles": "CCOC(=O)Cc1csc(N/N=C\\c2cccc(Br)c2)n1", "inhibition": 2.03}
{"smiles": "CC(=O)N1CCc2cc(S(=O)(=O)NCCC(=O)Nc3cc(C)cc(C)c3)ccc21", "outcome": "inactive"}
{"smiles": "Oc1ccccc1-c1cc(C(F)(F)C(F)F)[nH]n1", "outcome": "inactive"}
{"smiles": "OC(CN1CCN(c2ccccc2)CC1)c1ccc2c(c1)CCN2", "note": "(stereo not given)", "inhibition": 18.2}
{"smiles": "CCc1ccc(-c2nc(SCC(=O)c3c(N)n(C4CC4)c(=O)[nH]c3=O)n[nH]2)cc1", "outcome": "inactive"}
{"smiles": "COc1ccc(CC(=O)OCC(=O)NCc2ccco2)cc1OC", "outcome": "inactive"}
{"smiles": "O=C(COC(=O)Cc1ccc(Cl)cc1)NCc1ccco1", "inhibition": 17.7}
{"smiles": "COc1cc(C(=O)Nc2ccc(N3CCCS3(=O)=O)cc2)c([N+](=O)[O-])cc1OC", "inhibition": 3.67}
{"smiles": "Cc1cc(O)c(-c2n[nH]c3c2C(c2cccc(O)c2)N(Cc2cccnc2)C3=O)cc1Cl", "note": "(stereo not given)", "outcome": "inactive"}
{"smiles": "N#Cc1c(NC(=O)CSc2nnnn2C2CCCCC2)sc2c1CCCC2", "outcome": "inactive"}
{"smiles": "CCCn1c2ccccc2c2nnc(SC(CC)C(=O)Nc3sc4c(c3C#N)CCCC4)nc21", "note": "(stereo not given)", "inhibition": 8.87}
{"smiles": "CCCC(C)NC(=O)CSCc1ccc(OC)cc1", "note": "(stereo not given)", "outcome": "inactive"}
{"smiles": "CCNc1nc(NCC)nc(OCCNS(=O)(=O)c2cc(C)ccc2C)n1", "inhibition": 2.7}
{"smiles": "COc1ccccc1C=NC(CO)C(O)c1ccc([N+](=O)[O-])cc1", "note": "(stereo not given)", "inhibition": 7.43}
{"smiles": "O=C(NCN1C(=O)C2C3C=CC(C3)C2C1=O)OC1CCCCC1", "note": "(stereo not given)", "outcome": "inactive"}
{"smiles": "Cc1c(NC(=O)NCCN2C(=O)C3C4C=CC(C4)C3C2=O)c(=O)n(-c2ccccc2)n1C", "note": "(stereo not given)", "inhibition": 4.05}
{"smiles": "C=CCc1c(C)nc2c(C(=O)O)cnn2c1C", "inhibition": 4.34}
{"smiles": "Cc1ccccc1-c1nc(CN2CCC(C(=O)N3CCN(c4ccccn4)CC3)CC2)c(C)o1", "inhibition": 13.6}
{"smiles": "COc1ccc(-c2cc(-c3ccccc3)c(C#N)c(S(C)=O)n2)cc1", "note": "(stereo not given)", "outcome": "inactive"}
{"smiles": "Cc1cccc(C)c1NC(=O)c1ccc(-n2cnnn2)cc1", "inhibition": 22.5}
{"smiles": "COc1ccc(C2=NOC(C(=O)NCc3cccs3)C2)cc1OC", "note": "(stereo not given)", "outcome": "inactive"}
{"smiles": "Cc1cccc(N2C(=O)CN=C2Nc2nc(C)cc(C)n2)c1", "inhibition": 4.73}
{"smiles": "COc1ccc(/C=N/OCC(=O)Nc2cc(C)on2)cc1OC", "outcome": "inactive"}
{"smiles": "O=C(Nc1ccc(N2CCCCC2)cc1)c1cc([N+](=O)[O-])cc([N+](=O)[O-])c1", "outcome": "inactive"}
{"smiles": "COC(=O)C1CCN(c2ccc([N+](=O)[O-])cc2)CC1", "outcome": "inactive"}
{"smiles": "CC1(C)Cc2ccccc2C(/C(=N/O)C(N)=O)=N1", "outcome": "inactive"}
{"smiles": "COc1ccc2cnn(CCOc3cc(C)ccc3C(C)C)c(=O)c2c1OC", "inhibition": 1.65}
{"smiles": "Cc1nc(N(C)C)c2sc(=S)n(C)c2n1", "outcome": "inactive"}
{"smiles": "Cc1cccc(NC(=O)CSc2nnc(CCC(=O)Nc3ccc(C)c(Cl)c3)n2C)c1", "inhibition": 4.34}
{"smiles": "CCCCc1nccn1CCn1ccnc1CCCC", "inhibition": 6.14}
{"smiles": "CCc1ccc(C2C(C(C)=O)=C(C(=O)OC)Nc3nnnn32)cc1", "note": "(stereo not given)", "inhibition": 7.5}
{"smiles": "COC(=O)COc1ccc(S(=O)(=O)Nc2ccc(C(N)=O)cc2)cc1C", "outcome": "inactive"}
{"smiles": "COc1ccc(S(=O)(=O)Nc2cc(SCC(=O)O)c(O)c3ccccc23)cc1", "inhibition": 0.33}
{"smiles": "CCc1ccc(CCC(=O)Nc2ccc(S(N)(=O)=O)cc2)o1", "inhibition": 17.6}
{"smiles": "Cc1onc(-c2ccccc2)c1CNC(=O)C1COc2ccccc2O1", "note": "(stereo not given)", "outcome": "inactive"}
{"smiles": "CCc1cccc(NC(=O)Cn2ncn3c(cc4ccccc43)c2=O)c1", "inhibition": 8.11}
{"smiles": "O=S(=O)(c1ccc(OCc2nc3ccccc3s2)c(Cl)c1)N1CCOCC1", "inhibition": 4.09}
{"smiles": "COc1ccc(C(=O)N2CC3(C)CC2CC(C)(C)C3)cc1", "note": "(stereo not given)", "inhibition": 2.03}
{"smiles": "Cc1ccc(OCCN2CCCCCC2)c(C)c1", "inhibition": 2.73}
{"smiles": "CCn1c(C)nc2cc(C(=O)NNC(=O)CCC3CCCCC3)ccc21", "outcome": "inactive"}
{"smiles": "CN(C)S(=O)(=O)c1ccc(NC(=O)c2cc3ccccc3o2)cc1", "outcome": "inactive"}
{"smiles": "COc1cccc(/C=N/NC(=O)c2cnccn2)c1O", "inhibition": 10.7}
{"smiles": "Cc1c(/C=N\\NC(=O)c2csc3ccccc23)cnn1C", "outcome": "inactive"}
{"smiles": "CCN(CC)S(=O)(=O)c1cccc(NN=c2c(=O)c3ccccc3c2=O)c1", "inhibition": 11.6}
{"smiles": "Cc1cccc(N/C=C/C(=C(C#N)C#N)N(C)C)c1", "inhibition": 16.2}
{"smiles": "Cc1cc(SCC(=O)N/N=C/c2ccc(O)c(O)c2O)c(C)cc1Br", "inhibition": 0.33}
{"smiles": "CC1CCCCC1NC(=S)Nc1cccc(S(=O)(=O)N(C)C)c1", "note": "(stereo not given)", "outcome": "inactive"}
{"smiles": "CNC(=O)CN(C)S(=O)(=O)c1ccc(F)cc1", "outcome": "inactive"}
